# Experimental data: PubChem BioAssay
# Activity calls are given as the source filed them.
# Assays:
# [1] = system: PRMT1 (protein arginine N-methyltransferase 1); assay: small molecules binding arginine methyltransferase PRMT1 – biochemical, small-molecule microarray, 635 nm fluorescence, primary screen (AID 1088); settings: higher = more signal;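 note: binding of Prmt1 protein to compounds spotted on small-molecule microarray slides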
# [2] = growth effects on S. cerevisiae YJM789 – YJM789 clinical isolate, OD600, 24 h, basal, primary screen (AID 1089); settings: higher = more signal, called active from +8 up or from −8 down;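 note: growth of clinical yeast isolate S. cerevisiae YJM 789 seeded 1000 cells per well; test concentration not given here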
# [3] = S. pombe growth modifiers, basal conditions – strain 972, OD600, 24 h, no modulator, primary screen (AID 1090);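 note: basal condition with compound alone and no growth modifier present; test concentration not given here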; settings: S. pombe 972 growth, higher = more signal, called active from +8 up or from −8 down
# [4] = budding yeast growth modifiers under rapamycin – strain BY4716, OD600, 96 h, primary screen (AID 1091); note: test concentration not given here; settings: S. cerevisiae BY4716 + rapamycin, higher = more signal, called active from +8 up or from −8 down
# [5] = target: Torsin-1A-interacting protein 2 (Homo sapiens) (UniProt Q8NFQ8); assay: small molecules binding lysate-expressed LULL1 – cell lysate, human LULL1 lysate, 635/667 nm fluorescence, primary screen (AID 1092); settings: small-molecule microarray, hLULL1 lysate binding, 635 nm fluorescence; higher = more signal;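 note: probe is lysate of COS7 cells overexpressing human LULL1; score merges per-feature 667 nm fluorescence with signal-to-noise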
# [6] = optical density change of DRC41 E. coli – strain DRC41, OD650, 24 h, E. coli filamentation project, primary screen (AID 1093);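 note: MC1000 strain lacking acrAB efflux and sulA so SOS filamentation is blocked; test concentration not given here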; settings: E. coli DRC41 growth, higher = more signal, called active from +8 up or from −8 down
# [7] = probe aLefty2 binding to arrayed compounds – biochemical, biotinylated probe, 635/667 nm fluorescence, primary screen (AID 1094); settings: small-molecule microarray, higher = more signal;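 note: score merges spot fluorescence near 667 nm with spot signal-to-noise ratio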
# [8] = system: Noggin (protein binding on small-molecule microarray); assay: small molecules binding Noggin protein – biochemical, 635/667 nm fluorescence, primary screen (AID 1095); settings: 635 nm fluorescence, higher = more signal;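 note: score merges 667 nm feature fluorescence with signal to noise over triplicate slides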
# [9] = target: Neurogenic locus notch homolog protein 3 (Homo sapiens) (UniProt Q9UM47); assay: small molecules binding NOTCH3 protein – biochemical, 635/667 nm fluorescence, primary screen (AID 1096); settings: small-molecule microarray, 635 nm fluorescence, higher = more signal
# [10] = probe aEGFR binding to arrayed compounds – biochemical, biotinylated probe, 635/667 nm fluorescence, primary screen (AID 1097); settings: small-molecule microarray, higher = more signal;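 note: probe is a biotinylated anti-EGFR antibody binding compounds printed on slides; score combines fluorescence near 667 nm and signal to noise of each spot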
# Neurogenic locus notch homolog protein 3 (Homo sapiens), sequence (Q9UM47 whole entry, looked up): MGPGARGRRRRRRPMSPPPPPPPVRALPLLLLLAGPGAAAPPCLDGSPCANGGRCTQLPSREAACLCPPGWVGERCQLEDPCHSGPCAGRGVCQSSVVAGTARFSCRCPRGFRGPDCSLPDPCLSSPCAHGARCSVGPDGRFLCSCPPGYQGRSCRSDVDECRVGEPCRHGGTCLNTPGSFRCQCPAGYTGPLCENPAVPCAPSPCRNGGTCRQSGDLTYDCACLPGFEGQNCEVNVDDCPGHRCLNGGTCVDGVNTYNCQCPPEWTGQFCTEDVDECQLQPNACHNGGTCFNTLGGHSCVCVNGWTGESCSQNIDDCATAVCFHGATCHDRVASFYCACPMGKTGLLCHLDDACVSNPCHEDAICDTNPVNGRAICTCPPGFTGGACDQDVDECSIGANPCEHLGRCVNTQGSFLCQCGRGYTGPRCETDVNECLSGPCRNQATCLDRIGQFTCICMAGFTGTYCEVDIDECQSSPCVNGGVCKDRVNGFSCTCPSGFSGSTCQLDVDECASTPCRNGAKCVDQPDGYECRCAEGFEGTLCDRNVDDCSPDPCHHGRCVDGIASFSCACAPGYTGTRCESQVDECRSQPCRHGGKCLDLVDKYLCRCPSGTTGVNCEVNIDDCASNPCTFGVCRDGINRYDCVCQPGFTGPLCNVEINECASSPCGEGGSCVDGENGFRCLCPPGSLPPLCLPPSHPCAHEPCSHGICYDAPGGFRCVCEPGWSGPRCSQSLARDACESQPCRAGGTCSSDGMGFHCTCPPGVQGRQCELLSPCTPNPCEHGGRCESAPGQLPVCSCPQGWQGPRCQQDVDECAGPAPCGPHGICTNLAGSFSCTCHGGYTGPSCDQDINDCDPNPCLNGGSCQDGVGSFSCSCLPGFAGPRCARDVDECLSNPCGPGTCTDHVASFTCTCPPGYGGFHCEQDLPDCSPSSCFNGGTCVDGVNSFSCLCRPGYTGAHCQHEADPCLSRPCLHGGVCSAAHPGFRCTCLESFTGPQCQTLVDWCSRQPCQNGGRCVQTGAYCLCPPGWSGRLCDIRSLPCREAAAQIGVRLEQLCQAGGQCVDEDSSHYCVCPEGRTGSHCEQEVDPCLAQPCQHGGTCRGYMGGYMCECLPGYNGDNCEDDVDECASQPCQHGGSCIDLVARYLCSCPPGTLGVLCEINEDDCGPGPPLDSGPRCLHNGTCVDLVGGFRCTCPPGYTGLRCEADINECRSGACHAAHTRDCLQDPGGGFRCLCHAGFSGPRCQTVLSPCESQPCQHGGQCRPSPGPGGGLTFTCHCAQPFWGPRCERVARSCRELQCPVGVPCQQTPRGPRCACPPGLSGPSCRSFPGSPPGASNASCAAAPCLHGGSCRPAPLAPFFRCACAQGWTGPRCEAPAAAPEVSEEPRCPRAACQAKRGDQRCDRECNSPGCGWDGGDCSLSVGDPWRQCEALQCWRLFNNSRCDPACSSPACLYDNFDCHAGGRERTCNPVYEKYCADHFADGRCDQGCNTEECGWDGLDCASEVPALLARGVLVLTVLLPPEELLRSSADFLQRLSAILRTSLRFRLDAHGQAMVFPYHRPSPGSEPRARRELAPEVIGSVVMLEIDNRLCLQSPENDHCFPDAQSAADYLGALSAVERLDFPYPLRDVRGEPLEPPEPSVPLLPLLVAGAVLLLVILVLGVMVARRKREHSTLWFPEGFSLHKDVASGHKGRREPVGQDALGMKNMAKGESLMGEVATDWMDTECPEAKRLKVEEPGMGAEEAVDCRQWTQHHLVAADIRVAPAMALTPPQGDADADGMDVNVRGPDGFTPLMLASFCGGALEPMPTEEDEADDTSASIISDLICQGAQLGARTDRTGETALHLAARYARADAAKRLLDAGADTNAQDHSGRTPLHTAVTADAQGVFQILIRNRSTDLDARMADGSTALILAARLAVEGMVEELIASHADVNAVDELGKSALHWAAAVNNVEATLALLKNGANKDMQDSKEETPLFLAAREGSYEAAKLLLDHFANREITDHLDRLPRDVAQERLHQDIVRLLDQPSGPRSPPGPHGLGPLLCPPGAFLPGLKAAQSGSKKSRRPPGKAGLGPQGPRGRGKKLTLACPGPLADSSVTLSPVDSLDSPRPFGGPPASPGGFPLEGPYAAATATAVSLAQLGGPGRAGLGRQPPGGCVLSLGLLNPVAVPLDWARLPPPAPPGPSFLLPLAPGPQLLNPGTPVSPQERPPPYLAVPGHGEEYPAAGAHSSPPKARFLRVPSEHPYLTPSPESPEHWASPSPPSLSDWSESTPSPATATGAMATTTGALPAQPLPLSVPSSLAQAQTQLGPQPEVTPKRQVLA
# Torsin-1A-interacting protein 2 (Homo sapiens), sequence (Q8NFQ8 whole entry, looked up): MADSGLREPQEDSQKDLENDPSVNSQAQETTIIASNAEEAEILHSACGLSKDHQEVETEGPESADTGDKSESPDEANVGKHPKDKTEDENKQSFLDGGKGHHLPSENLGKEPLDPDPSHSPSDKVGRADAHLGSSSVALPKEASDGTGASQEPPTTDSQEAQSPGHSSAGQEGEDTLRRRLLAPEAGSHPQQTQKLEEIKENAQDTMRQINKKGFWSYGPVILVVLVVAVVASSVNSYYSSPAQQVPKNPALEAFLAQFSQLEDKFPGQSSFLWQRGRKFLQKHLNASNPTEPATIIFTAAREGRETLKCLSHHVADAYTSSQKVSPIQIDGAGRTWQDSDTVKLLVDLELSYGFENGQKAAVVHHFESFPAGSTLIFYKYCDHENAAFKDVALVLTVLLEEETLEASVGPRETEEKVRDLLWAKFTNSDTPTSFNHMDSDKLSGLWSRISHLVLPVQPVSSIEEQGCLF
Compound,composite z-score [1],z-score [2],z-score [3],z-score [4],composite z-score [5],z-score [6],composite z-score [7],composite z-score [8],composite z-score [9],composite z-score [10]
CCCNC(=O)OC[C@H]1O[C@H](CCON=C[C@@H](OC)[C@H](C)C=CCC(=O)OC)C=C[C@@H]1Oc1ccc(OC)cc1,1.17,-1.01 (inactive),0.141 (inactive),-0.0988 (inactive),0.524,0.294 (inactive),-0.0519,0.194,-0.31,-0.136
C#C[C@@H]1Oc2ccccc2S(=O)(=O)N2CCC[C@H]12,-1.07,-0.0284 (inactive),0.809 (inactive),-2.55 (inactive),-0.875,-1.1 (inactive),0.0886,0.18,-0.176,0.056
COCCNC(=O)OCC1CCCC2(CC(OC(=O)NCCc3ccc(F)cc3)CC(CCC(=O)N[C@@H](C)C(=O)OC)O2)O1 (stereo not given in full),1.5,0.104 (inactive),-0.0142 (inactive),0.647 (inactive),0.876,0.0947 (inactive),-0.0845,0.403,1.08,0.433
N#Cc1ccc(NN2C(C(O)c3cccc4ccccc34)C=CC3C(=O)N(c4ccccc4)C(=O)C32)cc1 (stereo not given),1.39,0.242 (inactive),2.28 (inactive),1.75 (inactive),3.41,-0.339 (inactive),0.341,0.157,-0.262,0.0785
COc1ccc(CCNC(=O)[C@@H]2c3ccccc3C(=O)N(c3ccc(C)cn3)[C@H]2c2ccc(CO)cc2)cc1,0.11,-1.5 (inactive),-0.436 (inactive),-1.15 (inactive),3.23,0.604 (inactive),0.121,-1.16,-1.21,-0.404
O=C1[C@H]2[C@H]3[C@H](O)[C@H](O)CC(=NOC[C@@H](O)COCc4ccco4)[C@H]3CC[C@H]2C(=O)N1Cc1ccc2c(c1)OCO2,1.29,-0.285 (inactive),-0.279 (inactive),-1.09 (inactive),-0.829,0.617 (inactive),-0.29,0.154,-0.0875,-0.0039
COc1ccccc1CN1C(=O)c2ccccc2[C@@]2(Cc3ccccc3N(C(C)C)C2=O)[C@@H]1c1ccc(CO)cc1,0.303,-1.69 (inactive),-0.373 (inactive),-1.34 (inactive),-0.114,1.26 (inactive),-0.0999,-0.0723,-0.186,-0.194
[N-]=[N+]=NCc1ccccc1[C@@H]1OC(c2ccc(OCCCO)cc2)=N[C@]1(Cc1ccccc1)C(=O)N1CCOCC1,1.53,-0.655 (inactive),-0.42 (inactive),0.303 (inactive),3.52,0.986 (inactive),0.422,0.671,1.11,0.256
C/C=C\[C@@H](NCc1ccccc1Br)[C@@H](O)Cc1ccccc1,-0.0523,-1.81 (inactive),-13.8 (active),-1.64 (inactive),-0.0942,-0.734 (inactive),0.149,-1.52,-0.735,-0.455
CCCC=C(CCC)[C@@H](NC(=O)c1ccc(-c2ccccc2)cc1)c1ccc(C(=O)OC)cc1,0.665,0.806 (inactive),1.77 (inactive),1.93 (inactive),3.33,-0.665 (inactive),0.0997,0.0811,1.07,-0.022
c1ccc(C2NCCc3c2[nH]c2ccccc32)cc1 (stereo not given),-0.339,-0.272 (inactive),-2.36 (inactive),-0.962 (inactive),0.872,-0.937 (inactive),-0.126,0.388,-0.246,0.122
CN(C)c1ccc(C(O)C2C=CC3C(=O)N(c4ccccc4)C(=O)C3N2Nc2ccccc2F)cc1 (stereo not given),1.09,0.0194 (inactive),-13.6 (active),1.7 (inactive),2.21,-0.457 (inactive),-0.166,-0.318,0.443,0.0904
COc1ccc([Si](C)(C)[C@@H]2[C@@H](CCO)O[C@]3(C(=O)N(Cc4ccc(NC(C)=O)cc4)c4ccccc43)[C@H]2C)cc1,1.55,2.99 (inactive),0.282 (inactive),34.6 (active),2.7,1.44 (inactive),0.0325,1.48,0.949,0.492
O=C1O[C@@H](c2ccccc2)[C@@H](c2ccccc2)N2[C@@H](c3ccc(OCCO)cc3)[C@]3(C(=O)Nc4ccccc43)[C@@H](C(=O)N3CCN(c4ncccn4)CC3)[C@H]12,1.53,1.94 (inactive),1.4 (inactive),4.77 (inactive),2.97,0.856 (inactive),1.04,0.952,1.1,0.0679
O=C1[C@H]2[C@H]3[C@H](O)[C@H](O)CC(=NOCc4ccccc4)[C@@H]3CC[C@H]2C(=O)N1C1CCCCC1,1.1,0.704 (inactive),-3.36 (inactive),0.485 (inactive),1.32,0.0212 (inactive),-0.166,-0.129,0.287,-0.13
Cn1cccc1C(O)C1C=CC2C(=O)NC(=O)C2N1Nc1ccccn1 (stereo not given),0.408,0.0886 (inactive),1.23 (inactive),0.0533 (inactive),-0.503,-0.975 (inactive),-0.19,-0.0645,-0.929,0.0865
O=C1[C@H]2[C@H]3[C@H](O)[C@H](O)CC(=NOC[C@@H](O)COCc4ccco4)[C@H]3CC[C@H]2C(=O)N1C1CCCCC1,1.1,0.432 (inactive),-0.299 (inactive),0.356 (inactive),-0.522,-0.263 (inactive),-0.0841,1.19,0.214,-0.0141
COC(=O)[C@@]1(Cc2ccc(F)cc2)[C@H]2c3cc(C(=O)N(C)C)n(Cc4ccc(OC)c(OC)c4)c3C[C@H]2CN1C(=O)c1ccccc1,-1.32,0.0573 (inactive),-0.636 (inactive),-0.249 (inactive),1.54,-0.31 (inactive),0.498,-0.344,-0.309,0.365
COCC1=C2[C@@H](CCc3ccccc3)OB(O)C[C@@H]2n2c(=O)n(-c3ccccc3)c(=O)n2C1,-0.162,0.114 (inactive),-0.591 (inactive),-0.644 (inactive),0.332,0.203 (inactive),-0.166,0.264,-0.26,-0.145
CC(C)CON=C1C[C@@H](O)[C@@H](O)[C@@H]2[C@@H]3C(=O)N(Cc4ccccc4)C(=O)[C@@H]3CC[C@@H]12,0.517,-0.443 (inactive),-0.264 (inactive),-0.682 (inactive),0.434,0.354 (inactive),-0.099,0.484,0.59,-0.0679
COc1cccc([C@@H]2Oc3ccc(Br)cc3C(=O)[C@H]2O)c1,-0.366,-2.84 (inactive),-10.6 (active),-1.5 (inactive),1.49,0.9 (inactive),-0.0615,1.13,0.834,-0.0828
CN1C(=O)C2C=CC(C(O)c3ccc(I)cc3)N(NC(=O)OC(C)(C)C)C2C1=O (stereo not given),0.896,0.725 (inactive),-0.424 (inactive),0.931 (inactive),3.21,-1.07 (inactive),0.0607,0.17,1.04,0.157
CCc1cccc(NC(=O)O[C@H]2[C@H](OC(=O)Nc3ccc4c(c3)OCO4)[C@@H](OC(=O)Nc3ccc4c(c3)OCO4)[C@@H](OC)O[C@@H]2CO)c1,1.54,1.41 (inactive),1.5 (inactive),-2.13 (inactive),3.59,1.47 (inactive),0.166,1.22,1.08,-0.0488
CC(C)[C@@H](OCc1ccccc1)[C@H](C)C=NO[C@H](C)c1cn([C@H](CO)Cc2ccccc2)nn1,1.55,-2.33 (inactive),-3.29 (inactive),-1.26 (inactive),0.825,-0.671 (inactive),-0.153,0.453,0.712,-0.0828
CO[C@H]1COC(=O)[C@H](C)COC(=O)CC=C[C@@H](C)[C@H](OC)COC(=O)CC=C[C@@H]1C,0.438,0.0305 (inactive),-0.818 (inactive),-0.147 (inactive),-0.798,0.614 (inactive),-0.233,0.638,0.336,-0.0302
C[C@@H](c1ccccc1)N1C(=O)[C@H]2[C@H]3[C@H](O)[C@H](O)CC(=NOC[C@@H](O)COCc4ccco4)[C@@H]3CC[C@H]2C1=O,-0.291,0.539 (inactive),0.37 (inactive),1.3 (inactive),0.304,0.181 (inactive),-0.217,-1.01,-1.1,-0.221
COC(=O)[C@@]1(Cc2ccc(OC)cc2)[C@H]2c3cc(C(=O)N4CCCC4)n(Cc4cc(F)c(F)c(F)c4)c3C[C@H]2CN1C(=O)c1ccccc1,1.25,0.68 (inactive),1.39 (inactive),7.41 (inactive),3.39,-1.19 (inactive),1.44,-0.131,1.01,1.17
CC1CC/C=C\[C@H]2OC34C=CCN(C(C)C)C(=O)[C@H]3N(CCCO)C(=O)[C@@H]4C2C(=O)O1 (stereo not given in full),1.04,-1.36 (inactive),-1.14 (inactive),-0.24 (inactive),1.29,1.14 (inactive),0.131,-1.42,-0.344,-0.214
COC(=O)[C@@]1(Cc2ccccc2)[C@H]2c3cc(C(=O)N4CCCC4)n(Cc4ccccn4)c3C[C@H]2CN1C(=O)c1ccccc1,1.57,0.263 (inactive),0.296 (inactive),0.513 (inactive),4,-0.301 (inactive),0.614,0.856,1.14,0.211
CCOC(=O)CCN1C(=O)[C@H]2[C@H]3[C@H](O)[C@H](O)CC(=NOCc4ccccc4)[C@@H]3CC[C@H]2C1=O,0.454,-0.14 (inactive),0.116 (inactive),-0.664 (inactive),0.175,-0.961 (inactive),-0.147,0.676,1,-0.0597
